High-throughput results from PubChem.
An excerpt weighted towards active compounds, which were near 11% of everything screened.
PNC inhibitor: blocks assembly of the perinucleolar compartment. PC3M PTB-GFP, PNC prevalence imaging, 16 h; active compounds read low. activity change (PNC), negative = inhibition, % at 10 µM. hit rate 3.1% among 140,000. AID 2417;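 active = readout at or below -70, meaning at least 70% loss of cells showing the perinucleolar compartment, a nuclear body marking cancer cells; inconclusive = readout between -30 and a set limit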;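 note: plate controls were DMSO wells for no effect and camptothecin positive control wells for full effect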
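Compounds are pinned in duplicate onto adhered PC3M cells stably expressing GFP-tagged PTB and incubated 16 h at 37 C. Cells are then fixed, nuclei stained with Hoechst, and PNC-positive cells counted.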
ALDH1A1 inh: ALDH1A1 (human) enzyme inhibition; P00352; Purified ALDH1A1, NADH fluorescence, propionaldehyde substrate; Potency, µM (highest dose often 75.3 µM), for the others: at the top dose activity, negative = inhibition, usual class: inhibitors; hit rate 7.3% among 220,000; AID 1030; active = well fitted inhibition curve with a large enough effect, not every such curve was filed as active; inconclusive = small, poorly fitted or top-dose-only effect, or another doubt; inactive = no such curve, though single readings can be large or run the other way;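 note: potency is the fitted concentration of half-maximal effect; plate controls were no enzyme wells and a reference inhibitor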
Target sequence (P00352 whole entry, looked up): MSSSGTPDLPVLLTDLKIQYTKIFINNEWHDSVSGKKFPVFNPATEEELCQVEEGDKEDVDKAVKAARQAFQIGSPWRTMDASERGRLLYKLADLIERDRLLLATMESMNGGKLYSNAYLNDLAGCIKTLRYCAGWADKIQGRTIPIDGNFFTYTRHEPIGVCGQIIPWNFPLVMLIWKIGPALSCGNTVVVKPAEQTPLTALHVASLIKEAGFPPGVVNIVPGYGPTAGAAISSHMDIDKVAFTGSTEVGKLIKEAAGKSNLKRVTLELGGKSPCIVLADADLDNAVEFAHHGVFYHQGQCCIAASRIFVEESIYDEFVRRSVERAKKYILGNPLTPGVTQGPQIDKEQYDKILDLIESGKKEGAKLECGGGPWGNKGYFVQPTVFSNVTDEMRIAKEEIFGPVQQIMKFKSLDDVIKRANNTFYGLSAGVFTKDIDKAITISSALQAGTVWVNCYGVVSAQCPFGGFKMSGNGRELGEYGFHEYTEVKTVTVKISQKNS
IMPase inh: IMPase inhibition in cells; P97697; CHO-M1 cells, IP1 accumulation, HTRF TR-FRET ratio; inhibition (IP1 accumulation), % at 46.1 µM; 120,000 tested, under 10 active; AID 901; active = well fitted curve in the direction sought with a large enough effect in the signal ratio, not every such curve was filed as active; inconclusive = small, poorly fitted or top-dose-only effect, or a change in a side signal; inactive = no such curve, though single readings can be large or run the other way; the % refers to the signal ratio;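 note: cells stimulated with carbachol in lithium chloride buffer; plate controls were DMSO basal wells for no effect and reference inhibitor wells for full effect; higher means more IMPase inhibition seen as more IP1 and lower FRET ratio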
Target sequence (P97697 whole entry, looked up): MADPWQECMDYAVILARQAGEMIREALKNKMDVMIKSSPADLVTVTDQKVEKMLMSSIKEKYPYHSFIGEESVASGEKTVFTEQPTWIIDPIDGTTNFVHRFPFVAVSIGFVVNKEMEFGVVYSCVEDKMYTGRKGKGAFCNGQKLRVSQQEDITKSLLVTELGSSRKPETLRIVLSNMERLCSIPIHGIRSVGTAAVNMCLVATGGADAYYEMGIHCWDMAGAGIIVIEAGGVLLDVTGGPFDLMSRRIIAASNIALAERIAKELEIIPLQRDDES
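CHO-M1, 2000 cells/well, cultured 16–30 h; cpd up to 46 uM; carbachol (50 uM solution, stimulation buffer w/ 50 mM LiCl, pH 7.4), 30 min 37C; IP-One TR-FRET, 10 min RT; Ex 320/Em 665, 620; Hill-fit AC50.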
12-hLO inh: blocks human 12-lipoxygenase activity. P18054. hit rate 0.12% among 150,000. purified 12-hLO, xylenol orange hydroperoxide absorbance. Potency, µM (doses to about 57.1 µM), inactives show at the highest dose activity change, negative = inhibition, most hits filed as inhibitors; note: potency is the fitted concentration of half-maximal effect; nearly all actives have a fitted effect of over 55% in size
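Purified human 12hLO (150 nM), preincubated 15 min with compound, then 40 uM arachidonic acid for 30 min, room temperature, Hepes pH 7.0 with 0.01% Triton X-100. Hydroperoxide detected by ferrous iron/xylenol orange; 573/405 nm absorbance ratio gives reaction progress.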
HPGD inh: HPGD (human) dehydrogenase inhibition; hit rate 4.3% among 150,000; AID 894; P15428; Potency, µM, inactives show at the highest dose activity change, negative = inhibition, actives largely listed as inhibitors; purified HPGD, NADH fluorescence kinetic, PGE2 substrate; active = well fitted inhibition curve with a large enough effect, not every such curve was filed as active; inconclusive = small, poorly fitted or top-dose-only effect, or another doubt; inactive = no such curve, though single readings can be large or run the other way; note: potency is the fitted concentration of half-maximal effect
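20 nM HPGD preincubated 15 min at room temperature with compound in 50 mM Tris-HCl pH 8, 0.01% Tween 20. Started with 1 mM NAD+ and 30 uM prostaglandin E2; NADH fluorescence (360/450 nm) read 5 times over 30-s intervals, last minus first.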
IMPase Li cell: membrane-permeable IMPase blocker, potentiated with lithium. AID 1457. hit rate 0.35% among 210,000. Potency, µM (titrated, usually from 59.4 µM), for inactives: at the highest dose activity, negative = IMPase inhibition, hits mostly inhibitors. CHO-M1 cells, IP1 TR-FRET (IP-One), carbachol + lithium;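 note: IP1 builds up when IMPase is blocked and the TR-FRET signal falls; potency is the fitted concentration of half-maximal effect; plate controls were basal vehicle for no effect and high inhibitor control for full effect; nearly all actives have a fitted effect of over 50% in size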
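IP1 accumulation measured by competitive TR-FRET in lysed CHO-M1 cells after 30 min compound exposure at 37C, with a small lithium addition to potentiate weak responses. Hill-equation AC50 from ratio and donor-channel data.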
* hit, by the source's call; ? = inconclusive; · = not tested or not shown; [ ] = another dose, or the depositor's remark. Unless noted, calls come from the whole dose curve; as a rule, active = well fitted curve in the direction sought with a large enough effect; inconclusive = small, poorly fitted or top-dose-only effect, or another doubt; inactive = no such curve, though single readings can be large; an effect the other way counts as inactive or inconclusive. Unless noted, % is set by controls: 0 for no effect and ±100 for the full control effect.

SMILES	PNC inhibitor	ALDH1A1 inh	IMPase inh	12-hLO inh	HPGD inh	IMPase Li cell
COc1ccc(C(=O)NC(=S)Nc2ccc(S(N)(=O)=O)cc2)cc1	·	29%	·	·	·	-2%
OC[C@@H](O)CN1CCN(c2ccccc2)CC1	·	5%[20.9 µM]	-4[20.6 µM]	0%[25.6 µM]	-7%	8%
O=C(Cc1coc2ccc3ccccc3c12)Nc1nccs1	-107*	-1%	-7	-2%	?	15%[38.3 µM]
O=C1c2ccccc2C(=O)N1CCCc1nc(-c2ccccn2)no1	-107*	-2%	10	1%	-10%	29%[38.3 µM]
COCCNC(=S)Nc1ccc(Cl)c(Cl)c1	·	10%	·	·	·	-2%
O=C(CCl)Nc1ccccc1Sc1ccccc1	?	4µM*	3	-1%	-8%	8%[38.3 µM]
Cc1ccc(C(=O)Nc2sc(C(=O)N(C)C)c(C)c2C#N)cc1	21	-15%	·	0%	-14%	0%
CCOc1ccc(C(=S)N2CCOCC2)cc1	17	-2%	8	-2%	-13%	2%[38.3 µM]
C#Cc1cccc(Nc2ncnc3cc(OC)c(OC)cc23)c1	·	?	·	·	·	4%
COC(=O)C/C=C\[C@@H](C)[C@@H](/C=N\O[C@@H](C)c1cn([C@H]2COC[C@H]2O)nn1)OC	·	9%[13.5 µM]	·	·	·	·
COc1ccc(CNc2nc(-c3cccc(C#N)c3)nc3ccccc23)c(OC)c1	·	?	·	·	·	12%
CCOC(=O)c1ccc(-n2c(CN3CCOCC3)nc3ccc([N+](=O)[O-])cc3c2=O)cc1	·	?	·	·	·	-1%
COc1cc(OC)c(CNC2CCCCCC2)cc1Br	·	7.9µM*	·	·	·	18%
CCCNS(=O)(=O)c1ccc(OCC(=O)Nc2ccccc2F)cc1	-112*	10%	2	4%	0%	9%
Cc1ccc(-c2c[nH]c(=S)n2-c2ccccc2F)cc1	·	2µM*	·	·	·	6%
O=C(NCc1ccc2c(c1)OCO2)C12CN(Cc3ccccc3)CC1C(c1cccc([N+](=O)[O-])c1)=NO2 (stereo not drawn)	-87*	?	-1	-1%	-2%	-6%
COc1ccc(COC(=O)N/N=C2/C[C@@H](O)[C@@H](O)[C@@H]3[C@@H]4C(=O)N(C(C)(C)C)C(=O)[C@H]4CC[C@H]23)cc1	·	2%[13.5 µM]	·	·	·	·
COc1ccccc1/C=N/n1cnnc1	?	?	5	5%	?	19%[38.3 µM]
CCOC(=O)c1[nH]c(C)c(C(=O)Nc2cc(OC)ccc2OC)c1C	-107*	-13%	1	3%	-12%	-10%[38.3 µM]
COc1ccc(N2CCN(C(=O)C(C)(C)Oc3ccc(Cl)cc3)CC2)cc1	?	10µM*	9	1%	-14%	48%[38.3 µM]
O=C(c1cccc(Br)c1)c1conc1C(=O)c1ccco1	-114*	-5%	·	1%	-5%	0%
Cn1c(=O)c2c(nc(N3CCCCCC3)n2Cc2cccc3ccccc23)n(C)c1=O	18	0.89µM*	?	-15%	-26%	5%[38.3 µM]
Clc1ccc(OCc2nnc(SCc3nnc(-c4ccccc4)o3)o2)c(Cl)c1	?	?	-3	-18%	7.9µM*	28%[38.3 µM]
CCOC(=O)c1[nH]c2c(c1Cc1ccccc1OC)C(=O)CC(c1ccccc1)C2 (stereo not drawn)	·	·	2	·	·	·
CN(C)S(=O)(=O)N(CC(=O)Nc1ccc(Br)cc1F)c1ccccc1	·	·	5	·	·	·
SMILES	PNC inhibitor	ALDH1A1 inh	IMPase inh	12-hLO inh	HPGD inh	IMPase Li cell
CN=C(c1ccco1)n1c(=S)nc(-c2ccco2)n(C)c1=S	-16	10µM*	2	-15%	?	-4%[38.3 µM]
CC(C)(CNC(=O)c1sc2cc(F)ccc2c1Cl)N1CCOCC1	-92*	-8%	·	-2%	-19%	-1%
C=CCn1c(SCc2cc([N+](=O)[O-])cc3c2OCOC3)nc2cc(C(=O)O)ccc2c1=O	·	10µM*	·	·	·	·
C(CCc1nnc2c(n1)CCCC2)Cc1nnc2c(n1)CCCC2	·	12%[13.5 µM]	·	2%[11.4 µM]	-2%	14%
c1ccc2sc(SCSc3nc4ccccc4s3)nc2c1	·	-15%[13.5 µM]	·	-2%[11.4 µM]	-29%	12%
CC1CC[C@@]2(OC1)OC1CC3C4CC=C5CC(O)CC[C@@]5(C)C4CC[C@]3(C)C1C2C (stereo partly drawn)	·	-1%	·	0%	-7%	3%
Cc1nc2nc[nH]n2c(=O)c1CCOC(=O)c1c(F)cccc1F	·	?	·	·	·	-8%
COc1cccc(OC)c1C(=O)Nc1nnc(-c2cccs2)s1	·	7.9µM*	·	·	·	-10%
Cc1nn2c(COc3ccc(NC(=O)C(C)C)cc3)nnc2c2ccccc12	·	-6%	·	·	·	-4%
COc1ccc(S(=O)(=O)Oc2ccc3c(c2)O/C(=C\c2cccnc2)C3=O)cc1	-7	7.9µM*	-5	-4%	16µM*	18%[38.3 µM]
CCOC(=O)N1CCN(C(=O)c2ccc(CNS(=O)(=O)c3ccc(C)cc3)cc2)CC1	?	0%	5	-4%	-5%	-35%[38.3 µM]
CC(C)[C@H](NS(=O)(=O)c1ccc2c(c1)OCCO2)C(=O)OCC(=O)Nc1cc(Cl)ccc1Cl	-6	?	·	-1%	-18%	15%
CNCC(=O)NCC(=O)N[C@@H](Cc1ccccc1)C(=O)N[C@@H](CC(C)C)C(=O)O	·	-4%	·	·	·	-5%
COc1ccccc1C(=O)Nc1ccc(S(=O)(=O)Nc2ncccn2)cc1	·	·	-7	·	·	·
COC(=O)c1cc(-c2ccccc2)sc1NC(=O)CN1C(=O)c2ccccc2C1=O	83	25µM*	4	-3%	?	-1%[38.3 µM]
COc1ccc(S(=O)(=O)N2CCC(C(=O)NCc3ccccn3)CC2)cc1C	17	-12%	-17	5%	-8%	16%[38.3 µM]
Cc1cccc(-n2cc(CN3CCCN(C=O)CC3)c(-c3cccc(F)c3)n2)c1	·	10µM*	·	·	·	19%
COc1ccccc1NC(=S)NCc1cccnc1	?	-8%	·	5%	-14%	0%
COc1cc(NC(=S)NCCCO)c(OC)cc1Cl	·	?	·	·	·	1%
CC1CCN(CC[S-])CC1.O.O.[Cl][Pt]	·	-11%[13.5 µM]	·	1%[11.4 µM]	-13%	-1%
CCNc1ncc2nc(-c3ccc(Cl)cc3)c(=O)n(C)c2n1	·	?	·	·	·	-2%
Cc1nn(C)c(Oc2ccccc2)c1CCNC(=O)CCl	·	22µM*	·	·	·	-5%
CN(C)c1ccc(/C=N\Nc2nc(-c3ccccc3)cc(=O)[nH]2)cc1	-118*	?	·	-3%	-9%	7%
COc1ccc(NC(=O)C(Cc2c[nH]c3ccccc23)NC(=O)OC(C)(C)C)cc1 (stereo not drawn)	·	·	-8	·	·	·
CSc1nnc(-c2ccccc2N=Cc2c(C)[nH]n(-c3ccc4ccccc4c3)c2=O)c(=O)[nH]1	-5	?	2	?	18µM*	20%[38.3 µM]
COC(=O)c1ccc(OC(=O)CS(=O)c2ccccc2[N+](=O)[O-])cc1 (stereo not drawn)	·	-1%	·	·	·	-5%
